Reference: PubChem BioAssay (Tox21)
Values joined by “and” are separate entries in the source; they are usually repeats but may differ in a detail not shown here. Identical values can stand only once. Some compounds were tested as several samples or in several runs, with calls that do not always agree. Active and inactive are the calls of the source. Where a call stands in place of a potency, no number is given. Unless noted, the call rests on the fitted dose curve; in most records, active means well fitted curve in the direction sought with a large enough effect in the repeat runs; inconclusive means weak or mixed curves; inactive means no such curve, though single readings can be large; an effect the other way counts as inactive or inconclusive.

Assays:
[1] = molecular target: Estrogen receptor (Homo sapiens) (UniProt P03372); test: qHTS assay to identify small molecule antagonists of the estrogen receptor alpha (ER-alpha) signaling pathway (AID 743069; active means well fitted curve in the direction sought with a large enough effect in the signal ratio in the repeat runs, not every such curve was filed as active; inconclusive means weak or mixed curves, or effect the other way; inactive means no such curve, though single readings can be large or run the other way; the % refers to the signal ratio)
Chain of Estrogen receptor (Homo sapiens) (P03372 whole entry, looked up): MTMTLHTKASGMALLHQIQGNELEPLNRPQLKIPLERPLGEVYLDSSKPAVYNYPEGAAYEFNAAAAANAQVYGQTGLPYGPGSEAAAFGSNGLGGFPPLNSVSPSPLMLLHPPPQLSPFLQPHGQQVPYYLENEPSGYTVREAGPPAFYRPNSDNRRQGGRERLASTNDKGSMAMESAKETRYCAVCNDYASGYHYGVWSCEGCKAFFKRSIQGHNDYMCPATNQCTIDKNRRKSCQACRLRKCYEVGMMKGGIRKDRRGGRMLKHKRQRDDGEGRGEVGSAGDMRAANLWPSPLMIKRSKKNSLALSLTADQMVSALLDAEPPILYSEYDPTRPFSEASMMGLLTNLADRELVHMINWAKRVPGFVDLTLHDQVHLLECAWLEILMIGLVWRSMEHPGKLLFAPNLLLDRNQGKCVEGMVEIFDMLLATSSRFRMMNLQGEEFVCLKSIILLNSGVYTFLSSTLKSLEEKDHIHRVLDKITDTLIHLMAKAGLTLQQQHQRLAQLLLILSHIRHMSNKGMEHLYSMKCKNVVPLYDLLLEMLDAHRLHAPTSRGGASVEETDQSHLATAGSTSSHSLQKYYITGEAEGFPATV
How it was run: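 Fluorescence intensity from a beta-lactamase FRET substrate served as the read-out. Cells: HEK293 with stably integrated ER-alpha-UAS-bla reporter. Agonist 17beta-estradiol was co-added with compounds; incubation 18 hr at 37C, substrate 2 hr at room temperature.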

[2] = qHTS assay to identify small molecule antagonists of the estrogen receptor alpha (ER-alpha) signaling pathway - cell viability counter screen (AID 743074; calls by dose curve; further: nearly all actives have a fitted effect of over 45% in size; further: potency means the concentration at half of the fitted maximal effect)
[3] = molecular target: Estrogen receptor (Homo sapiens) (UniProt P03372); test: qHTS assay to identify small molecule agonists of the estrogen receptor alpha (ER-alpha) signaling pathway (AID 743075; calls by dose curve; further: potency means the concentration at half of the fitted maximal effect)
[4] = molecular target: Estrogen receptor (Homo sapiens) (UniProt P03372); test: qHTS assay to identify small molecule agonists of the estrogen receptor alpha (ER-alpha) signaling pathway using the BG1 cell line (AID 743079); further: nearly all actives have a fitted effect of over 20% in size; further: potency means the concentration at half of the fitted maximal effect
[5] = qHTS assay to identify small molecule antagonists of the estrogen receptor alpha (ER-alpha) signaling pathway using the BG1 cell line (AID 743080; calls by dose curve;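 further: BG1 cells stimulated with 17beta-estradiol alongside compound; nearly all actives have a fitted effect of over 25% in size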; further: potency means the concentration at half of the fitted maximal effect)
How it was run: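 Luminescence from a 4×ERE-luciferase reporter in BG1-Luc-4E2 cells served as read-out. Cells, pre-cultured 5 days in stripped-serum phenol-red-free medium, were exposed to compound with 17beta-estradiol co-stimulation for 21.5 h at 37 C.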

[6] = qHTS assay to identify small molecule antagonists of the estrogen receptor alpha (ER-alpha) signaling pathway using the BG1 cell line - cell viability counter screen (AID 743081);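 further: compound given together with 17beta-estradiol as the ER stimulus; nearly all actives have a fitted effect of over 45% in size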; further: potency means the concentration at half of the fitted maximal effect
Aromatase (Homo sapiens) = Aromatase (Homo sapiens) (UniProt P11511); test: qHTS assay to identify aromatase inhibitors (AID 743083); further: nearly all actives have a fitted effect of over 55% in size; further: potency means the concentration at half of the fitted maximal effect
Chain of Aromatase (Homo sapiens) (P11511 whole entry, looked up): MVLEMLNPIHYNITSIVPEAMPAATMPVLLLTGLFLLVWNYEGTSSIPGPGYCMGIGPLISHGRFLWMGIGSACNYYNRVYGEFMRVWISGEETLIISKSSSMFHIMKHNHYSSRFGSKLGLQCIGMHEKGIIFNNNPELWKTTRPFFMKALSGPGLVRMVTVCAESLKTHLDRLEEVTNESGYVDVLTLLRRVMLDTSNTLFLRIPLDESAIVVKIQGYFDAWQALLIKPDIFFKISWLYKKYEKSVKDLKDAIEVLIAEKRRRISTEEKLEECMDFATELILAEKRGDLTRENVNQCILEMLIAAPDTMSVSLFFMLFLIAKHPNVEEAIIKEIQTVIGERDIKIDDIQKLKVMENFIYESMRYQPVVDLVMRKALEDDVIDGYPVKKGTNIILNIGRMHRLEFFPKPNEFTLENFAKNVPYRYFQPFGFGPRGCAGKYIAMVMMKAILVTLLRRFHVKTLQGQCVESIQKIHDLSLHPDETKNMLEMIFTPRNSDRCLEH

[7] = qHTS assay to identify aromatase inhibitors - cell viability counter screen (AID 743084);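 further: cells stimulated with testosterone during compound exposure; nearly all actives have a fitted effect of over 55% in size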; further: potency means the concentration at half of the fitted maximal effect
[8] = molecular target: Aryl hydrocarbon receptor (Homo sapiens) (UniProt P35869); test: qHTS assay to identify small molecule that activate the aryl hydrocarbon receptor (AhR) signaling pathway (AID 743085); further: nearly all actives have a fitted effect of over 15% in size; further: potency means the concentration at half of the fitted maximal effect;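 on activation: HG2L7.5c1 human HepG2 liver cells with stably integrated DRE-driven firefly reporter; series mostly up to about 70 µM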
Chain of Aryl hydrocarbon receptor (Homo sapiens) (P35869 whole entry, looked up): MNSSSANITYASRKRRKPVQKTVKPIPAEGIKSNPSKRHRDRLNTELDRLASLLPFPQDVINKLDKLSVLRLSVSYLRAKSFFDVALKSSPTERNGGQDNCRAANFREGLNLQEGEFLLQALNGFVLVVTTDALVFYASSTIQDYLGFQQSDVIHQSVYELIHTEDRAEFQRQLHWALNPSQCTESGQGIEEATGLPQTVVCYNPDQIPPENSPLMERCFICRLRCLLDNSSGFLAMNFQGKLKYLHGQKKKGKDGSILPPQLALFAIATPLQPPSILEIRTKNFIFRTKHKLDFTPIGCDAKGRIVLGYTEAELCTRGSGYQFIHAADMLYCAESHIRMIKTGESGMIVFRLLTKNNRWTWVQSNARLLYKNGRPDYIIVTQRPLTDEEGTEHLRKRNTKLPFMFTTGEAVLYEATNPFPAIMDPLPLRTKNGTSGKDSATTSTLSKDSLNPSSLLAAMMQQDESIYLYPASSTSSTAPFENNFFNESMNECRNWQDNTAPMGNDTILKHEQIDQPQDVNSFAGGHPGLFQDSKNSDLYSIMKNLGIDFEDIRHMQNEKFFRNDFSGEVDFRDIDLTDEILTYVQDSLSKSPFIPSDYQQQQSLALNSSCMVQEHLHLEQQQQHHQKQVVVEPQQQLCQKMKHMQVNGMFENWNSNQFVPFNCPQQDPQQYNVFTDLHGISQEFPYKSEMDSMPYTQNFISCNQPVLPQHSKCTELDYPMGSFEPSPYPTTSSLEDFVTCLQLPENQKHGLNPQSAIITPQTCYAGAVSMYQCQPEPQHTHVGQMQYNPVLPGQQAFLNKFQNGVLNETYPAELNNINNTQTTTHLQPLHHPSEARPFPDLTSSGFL
How it was run: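 Measured in HG2L7.5c1 cells: CellTiter-Fluor signal (30 min incubation, 37C) for viability, then luciferase luminescence (30 min, room temperature). Compound contact time was 24 h at 37C, following a 5 h pre-incubation.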

[9] = molecular target: Peroxisome proliferator-activated receptor gamma (Homo sapiens) (UniProt P37231); test: qHTS assay to identify small molecule agonists of the peroxisome proliferator-activated receptor gamma (PPARg) signaling pathway (AID 743094; active means well fitted activation curve with a large enough effect in the signal ratio in the repeat runs, not every such curve was filed as active; inconclusive means weak or mixed curves, or effect the other way; inactive means no such curve, though single readings can be large or run the other way; the % refers to the signal ratio; further: potency means the concentration at half of the fitted maximal effect)
Chain of Peroxisome proliferator-activated receptor gamma (Homo sapiens) (P37231 whole entry, looked up): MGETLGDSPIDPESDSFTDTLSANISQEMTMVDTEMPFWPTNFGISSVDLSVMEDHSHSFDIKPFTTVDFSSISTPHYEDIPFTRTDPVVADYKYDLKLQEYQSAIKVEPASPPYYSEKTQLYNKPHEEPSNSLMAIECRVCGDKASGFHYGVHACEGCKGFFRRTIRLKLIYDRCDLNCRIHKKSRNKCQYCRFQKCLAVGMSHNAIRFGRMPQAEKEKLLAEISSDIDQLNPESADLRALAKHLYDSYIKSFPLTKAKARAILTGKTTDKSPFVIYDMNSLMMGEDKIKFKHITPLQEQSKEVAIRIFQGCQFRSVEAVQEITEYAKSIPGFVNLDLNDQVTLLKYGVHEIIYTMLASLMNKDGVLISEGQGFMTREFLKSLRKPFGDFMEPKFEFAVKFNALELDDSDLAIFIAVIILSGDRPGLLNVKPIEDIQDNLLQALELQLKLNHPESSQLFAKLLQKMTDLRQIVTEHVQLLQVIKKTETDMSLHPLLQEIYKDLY
How it was run: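 Fluorescence-based beta-lactamase readout in HEK293H PPARg UAS-bla cells after 17 h compound exposure (37C) and 1 h B/G FRET substrate incubation at room temperature.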

[10] = qHTS assay to identify small molecule antagonists of the peroxisome proliferator-activated receptor gamma (PPARg) signaling pathway - cell viability counter screen (AID 743194); further: nearly all actives have a fitted effect of over 55% in size; further: potency means the concentration at half of the fitted maximal effect
How it was run: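 Viability was measured as CellTiter-Glo luminescence in GeneBLAzer PPARg UAS-bla HEK293H cells. These cells had been exposed 17 h at 37 C to compounds together with rosiglitazone at 50 nM final, with the beta-lactamase readout taken in the same wells.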

[11] = qHTS assay for small molecule agonists of the antioxidant response element (ARE) signaling pathway (AID 743202; active means well fitted activation curve with a large enough effect in the signal ratio in the repeat runs, not every such curve was filed as active; inconclusive means weak or mixed curves, or effect the other way; inactive means no such curve, though single readings can be large or run the other way; the % refers to the signal ratio; further: potency means the concentration at half of the fitted maximal effect)
How it was run: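 Beta-lactamase reporter activity, read as fluorescence intensity, reflects ARE/Nrf2 pathway induction in HepG2 cells after 16 h compound exposure at 37 C; substrate loading was 2 h at room temperature.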

[12] = qHTS assay for small molecule activators of the heat shock response signaling pathway - cell viability counter screen (AID 743209); further: nearly all actives have a fitted effect of over 50% in size
How it was run: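 To flag cytotoxic compounds, HSE-bla HeLa cells plated at 1500 cells/well were dosed for 5 h at 37 C, followed by the reporter FRET read and then CellTiter-Glo, with luminescence recorded 30 min after reagent addition.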

[13] = qHTS assay for small molecule activators of the heat shock response signaling pathway (AID 743210; active means well fitted activation curve with a large enough effect in the signal ratio in the repeat runs, with a control signal flat, not every such curve was filed as active; inconclusive means weak or mixed curves; the % refers to the signal ratio;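 further: HeLa cells with beta-lactamase reporter driven by heat shock elements; series mostly up to about 63 µM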)
How it was run: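 Fluorescence from a cleaved B/G FRET substrate (2.5 h, room temp) reports HSE-driven beta-lactamase in HeLa cells treated 5 h at 37 C with DMSO-dissolved compounds.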

[14] = tested on: thyroid hormone receptor (rat, GH3 cells); test: qHTS assay to identify small molecule agonists of the thyroid receptor (TR) signaling pathway (AID 743066; calls by dose curve; further: potency means the concentration at half of the fitted maximal effect)
[15] = qHTS assay to identify small molecule that activate the aryl hydrocarbon receptor (AhR) signaling pathway - cell viability counter screen (AID 743086); further: nearly all actives have a fitted effect of over 45% in size; further: potency means the concentration at half of the fitted maximal effect
How it was run: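 Cytotoxicity counter screen: CellTiter-Fluor signal (30 min, 37 C) in 4000 HepG2 cells/well carrying the DRE-luciferase reporter, following 24 h compound exposure at 37 C.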

[16] = qHTS assay for small molecule agonists of the antioxidant response element (ARE) signaling pathway - cell viability counter screen (AID 743203; calls by dose curve; further: nearly all actives have a fitted effect of over 55% in size; further: potency means the concentration at half of the fitted maximal effect)
How it was run: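 Parallel cytotoxicity read-out for the ARE-bla screen: HepG2 reporter cells, 16 hrs with compounds, then CellTiter-Glo luminescence.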

[17] = qHTS assay to identify small molecule antagonists of the thyroid receptor (TR) signaling pathway - cell viability counter screen (AID 743064); further: nearly all actives have a fitted effect of over 50% in size; further: potency means the concentration at half of the fitted maximal effect
How it was run: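 Counter screen for cytotoxicity: compound plus T3 (1 nM final) on GH3.TRE-Luc cells, 23.5 h at 37 °C, then fluorescence viability readout with CellTiter-Fluor.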

[18] = molecular target: Peroxisome proliferator-activated receptor gamma (Homo sapiens) (UniProt P37231); test: qHTS assay to identify small molecule antagonists of the peroxisome proliferator-activated receptor gamma (PPARg) signaling pathway (AID 743191; calls by dose curve; further: nearly all actives have a fitted effect of over 30% in size; further: potency means the concentration at half of the fitted maximal effect)
How it was run: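 Beta-lactamase reporter under UAS control in HEK293H PPARg-bla cells; compound treatment 17 h at 37C. Read-out: fluorescence intensity after 1 h room-temperature incubation with LiveBLAzer B/G FRET substrate.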

SMILES	Potency [1]	Potency [2]	Potency [3]	Potency [4]	Potency [5]	Potency [6]	Potency (Aromatase (Homo sapiens))	Potency [7]	Potency [8]	Potency [9]	Potency [10]	Potency [11]	Potency [12]	Potency [13]	Potency [14]	Potency [15]	Potency [16]	Potency [17]	Potency [18]
Nc1ncnc2nc[nH]c12	inactive	inactive	inactive	inactive	inactive	inactive	inactive	inactive	inactive	inactive	inactive	inactive	inactive	inactive					
CCC(C)(O)CCCC(C)C (centres undefined)	inactive	inactive	inactive	inactive	inactive	inactive	inactive	inactive	inactive	inactive	inactive	inactive	inactive	inactive	inactive	inactive	inactive		
c1ccc2cc(Nc3ccc(Nc4ccc5ccccc5c4)cc3)ccc2c1		inactive				inactive	inactive	inactive	30.8 µM (active) and 30.6 µM (active)	22 µM (active)	inactive	inactive	inactive	inactive	inactive	inactive	inactive	inactive	
O=C(COc1ccc(Cl)cc1)N1CCN(Cc2ccc3c(c2)OCO3)CC1	inactive	inactive and 30.9 µM (active)	inactive		61.1 µM (active)	inactive	inactive	inactive	inactive			15.4 µM (active) and 29.8 µM (active)	inactive	inactive	inactive	inactive	inactive	inactive	
CC(=O)C1(C)CC2=C(CCCC2(C)C)CC1C (centres undefined)		inactive				inactive	inactive	inactive	inactive	inactive	inactive	inactive	inactive	inactive	inactive	inactive	inactive	inactive	
CC(C)=CCC/C(C)=C\CO		inactive				inactive		inactive	inactive	inactive	inactive	inactive	inactive		24.5 µM (active) and inactive	inactive	inactive	inactive	
COc1ccc(OC)c(C(O)CNC(=O)CN)c1 (centres undefined)	inactive	inactive	inactive	inactive	inactive	inactive	inactive	inactive	inactive	inactive	inactive	inactive	inactive	inactive		inactive	inactive		
O=C1OC2(c3cc(Br)c(O)c(Br)c3Oc3c2cc(Br)c(O)c3Br)c2c(Cl)c(Cl)c(Cl)c(Cl)c21	inactive		inactive	inactive		8.64 µM (active) and 18.6 µM (active)	inactive	4.86 µM (active) and 8.31 µM (active)	inactive		inactive	inactive	inactive		inactive	9.7 µM (active) and 5.88 µM (active)	inactive	24.4 µM (active) and 41.6 µM (active)	
C[C@]12CC[C@H]3[C@@H](CCC4=CC(=O)CC[C@@]43C)[C@@H]1CC[C@@H]2C(=O)CO		inactive	inactive	7.7 µM (active)	inactive	inactive	inactive	inactive	inactive	inactive	inactive		inactive	inactive	inactive	inactive	inactive	inactive	
C[Si](C)(C)O[Si](C)(C)C		inactive				inactive	inactive	inactive	inactive	inactive	inactive	inactive	inactive	inactive	inactive		inactive	inactive	
Nc1ccc(S(=O)(=O)Nc2cnc3ccccc3n2)cc1		inactive				inactive	inactive	inactive	inactive	inactive	inactive	inactive	inactive	inactive	inactive		inactive	inactive	inactive
CC(=O)c1ccccn1		inactive				inactive	inactive	inactive	inactive	inactive	inactive	inactive	inactive	inactive	inactive		inactive	inactive	inactive
CNCCCC12CCC(c3ccccc31)c1ccccc12		inactive and 49 µM (active)	inactive	inactive		inactive	inactive and 30.6 µM (active)	inactive and 54.5 µM (active)	inactive	inactive	54.9 µM (active)		inactive	inactive			19.3 µM (active)	11.9 µM (active) and 4.86 µM (active)	13.3 µM (active)
CCCCC/C=C/C=C/C=O		inactive				inactive	inactive	inactive	inactive		38.6 µM (active) and 38.9 µM (active)		inactive		inactive	inactive	inactive		
c1cc(N(CC2CO2)CC2CO2)ccc1OCC1CO1 (centres undefined)		inactive	inactive	inactive		inactive	24.4 µM (active) and 54.5 µM (active)	27.3 µM (active)	inactive			27.3 µM (active) and 19.3 µM (active)			inactive		inactive	19.4 µM (active) and 27.3 µM (active)	
Cc1cc2nc3c(=O)[nH]c(=O)nc-3n(C[C@H](O)[C@H](O)[C@H](O)CO)c2cc1C		inactive									inactive		inactive	inactive	inactive		inactive		
C#C[C@]1(O)CC[C@H]2[C@@H]3CCc4cc(OC)ccc4[C@H]3CC[C@@]21C		inactive	19 nM [inconclusive] (active) and 30.9 nM [inconclusive] (active)	1.5 nM (active) and 0.8 nM (active)	inactive	inactive		inactive	inactive	inactive	inactive		inactive	inactive	inactive	inactive	inactive	inactive	
